Source: PubChem BioAssay
An excerpt weighted towards active compounds, which were near 2.8% of everything screened.
S2 tox – viability counter-screen for ATXN expression inhibitors; S2 cells (HEK-293 line with an ATXN2-luciferase reporter) viability, CellTiter-Fluor protease fluorescence, 24 h; Potency, µM (series often up to 56.7 µM), actives largely listed as cytotoxic; 400,000 compounds, 0.49% hits; further: nearly all actives have a fitted effect of over 40% in size
ATXN2 expr inh – inhibitors of ATXN2 expression; HEK-293 ATXN2-luciferase reporter, luminescence, 24 h; Potency, µM (top dose mostly 57 µM), without a hit: top-dose activity change, negative = inhibition, actives largely listed as inhibitors; 360,000 compounds, 0.72% hits; AID 1745845; further: on the % scale 0 is the no-effect control and ±100 the full control effect; nearly all actives have a fitted effect of over 55% in size
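qHTS (up to 57 uM final) was run with 24 h compound exposure of reporter cells at 37 °C. Each well was multiplexed: SteadyGlo luminescence measured ATXN2-luciferase expression after a fluorogenic Gly-Phe-AFC viability readout (25 uM final).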
HttQ103 aggreg – inhibitors of mutant huntingtin aggregate formation in PC12 cells; PC12 HttQ103-GFP aggregates, Acumen cytometry, 40 h; Potency, µM (series often up to 46.1 µM), without a hit: top-dose activity change, negative = inhibition, hits mostly inhibitors; 220,000 compounds, 1.1% hits; AID 1688; further: on the % scale 0 is the no-effect control and ±100 the full control effect; nearly all actives have a fitted effect of over 60% in size
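Using laser scanning cytometry, GFP-positive aggregates were counted after lysis of PC12 cells induced with 100 nM tebufenozide to express HTT exon 1 Q103–GFP. Compounds were tested in titration.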
HTT cytoprotect – cytoprotection in Huntington HTT-Q103 PC12 cell model. Potency, µM (top dose mostly 56.4 µM), without a hit: cytoprotection (ATP increase), most hits filed as activators. PC12 HTT-Q103 induced, cytoprotection, ATP luminescence, 40 h. 230,000 compounds, 0.14% hits; further: % of control where 0% means no effect; nearly all actives have a fitted effect of over 45% in size
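Compounds were screened for protection of PC12 cells against cell death after tebufenozide induction (100 nM final) of mutant Huntingtin exon 1 (Q103) fused to GFP.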
TGFb inhibitor – blocks TGF-b signaling | HepG2 CAGA-GFP TGF-b/SMAD3 reporter, GFP fluorescence, 18 h; TGF-beta stimulated, 500 pg/mL final | Potency, µM (highest dose often 46.1 µM), for inactives: at the highest dose activity, negative = inhibition, actives largely listed as inhibitors | 410,000 compounds, 1.2% hits | AID 588855; further: on the % scale 0 is the no-effect control and ±100 the full control effect; nearly all actives have a fitted effect of over 65% in size
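GFP signal (ex488/em500-530) from TGF-beta-stimulated HEPG2 CAGA-GFP cells, 500 pg/mL final, 18 h at 37 degrees C in DMEM plus 1% FBS, normalized to unstimulated and DMSO-stimulated controls.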
HepG2 viability – counter-screen for TGF-b inhibitors: cytotoxicity in HepG2 cells | 410,000 compounds, 0.76% hits | HepG2 CAGA-GFP viability, ATP luminescence, 18 h | Potency, µM (top dose mostly 46.1 µM), for the others: at the top dose activity change, negative = cytotoxicity, usual class: cytotoxic
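CellTiter-Glo luminescence gave cytotoxicity after 18 hours at 37 degrees C. The cells were HepG2 CAGA-GFP in 1% FBS DMEM, stimulated with 500 pg/mL TGF-beta after compound addition. %Activity was normalised to no-cell wells (complete cell-killing) and DMSO (no toxicity), and curves were fitted and classified.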
* = called active by the depositor; i = inactive; u = inconclusive; x = no result given; [ ] = another dose, or the depositor's remark. The call rests on the fitted dose curve; in most records, active means well fitted curve in the direction sought with a large enough effect; inconclusive means small, poorly fitted or top-dose-only effect, or another doubt; inactive means no such curve, though single readings can be large; an effect the other way counts as inactive or inconclusive. Potency means the concentration at half of the fitted maximal effect.

SMILES | S2 tox | ATXN2 expr inh | HttQ103 aggreg | HTT cytoprotect | TGFb inhibitor | HepG2 viability
O=C(CCl)Nc1cc(-c2ccccc2)nn1-c1ccccc1 | 32µM* | u | 8% | -30% | u | -111%
C[C@H](O)C#Cc1ccc2c(c1)O[C@@H](CN(C)Cc1ccc(-c3ccccc3)cc1)[C@H](C)CN([C@@H](C)CO)S2(=O)=O | 16µM* | 20µM* | x | x | u | 7.1µM*
O=Cc1c[nH]c2ccccc12 | x | x | x | x | -13% | 1%
CCOc1ccc(C(=O)c2cn(Cc3ccc(Cl)cc3)c3cc(OC)c(OC)cc3c2=O)cc1 | 16µM* | -7% | x | x | u | -28%
CCC1C(=O)CC2CCN3C(=O)CCC1C23 (stereo unspecified) | x | x | x | x | -6% | -3%
O=[N+]([O-])c1ccc(NCCO)c(OCCO)c1 | x | x | x | -18% | x | x
Cc1ccc(/C=N/NC(=O)c2n[nH]c3c2CCCC3)cc1 | i | 18% | -26%[9.22 µM] | -86%[10 µM] | u | 31%
COc1ccc(/C=C2\C(=O)ON=C2c2ccccc2)cc1 | 20µM* | u | x | x | -30% | -43%
COc1ccc(N2CCN(C(=O)c3ccc(NS(=O)(=O)c4ccc(F)c(F)c4)cc3)CC2)cc1 | i | -9% | 10µM* | -13%[10 µM] | -1% | -8%
COc1ccc(C)cc1C(=O)CCC(=O)Nc1ccccc1N1CCOCC1 | i | 3% | 13µM* | 17%[10 µM] | 2% | -3%
C=CCNc1nc2c(c(=O)n(C)c(=O)n2C)n1CC | i | 2% | 13µM* | -28% | -1% | -21%
COC(CNC(=O)c1c[nH]c2ccc(S(=O)(=O)N3CCC4(CC3)OCCO4)cc2c1=O)OC | i | -3% | 7% | x | 3.5µM* | -4%
CCOc1ccccc1NC(=O)C1CCCN1S(=O)(=O)c1ccc2nc(-c3ccccc3)[nH]c2c1 (stereo unspecified) | x | x | x | x | 11µM* | -27%
CC(=O)Nc1ccc(NC2=Nc3ccccc3N3C2=Nc2c(c(C)nn2-c2ccccc2)C3c2ccccc2)cc1 (stereo unspecified) | u | 7.9µM* | u | -87% | 0% | 2%
COc1ccc(C=Cc2cc(OC)c(OC)c(OC)c2)cc1NC(=O)[C@H](N)CO | x | -11% | x | x | x | x
O=C(N/N=C/c1c[nH]c2ccccc12)c1[nH]c2ccc(Br)cc2c1-c1ccccc1 | i | -25% | -9% | -62%[1.9 µM] | u | -106%
CS(=O)(=O)c1ccc(C(=O)OCC(=O)N2CCN(CCC3CCCCC3)CC2)cc1[N+](=O)[O-] | u | 3.5µM* | x | x | 4µM* | 3.2µM*
Cc1nc(Sc2nnnn2C2CC2)c2c(-c3ccccc3)csc2n1 | x | x | x | x | 10% | 3%
Cc1cccc(/C=C2/Sc3ccc(C(=O)NCCN4CCCC4)cc3NC2=O)c1 | u | x | x | x | u | -131%
CC1(C)OC[C@@H]2O[C@@]3(C(=O)O)OC(C)(C)O[C@H]3[C@@H]2O1 | i | -1% | x | x | x | x
CN1CCN(C2=C(Cl)C(=O)c3ccccc3C2=O)CC1 | x | 24µM* | x | x | u | 10µM*
O=[N+]([O-])c1ccc(Sc2nnnn2-c2ccccc2)nc1 | u | u | u | -159% | 16µM* | -94%
Nc1c(Cl)ncnc1N/N=C/c1ccccn1 | 13µM* | u | u | 36%[0.074 µM] | 4µM* | -49%
O=C1CCCC(O)=C1C(C#Cc1ccccc1)C1=C(O)CCCC1=O | u | u | 12% | 6%[10 µM] | u | 16µM*
O=C1Nc2cc(C(=O)NCCN3CCCCCC3)ccc2S/C1=C\c1ccccc1 | u | x | x | x | u | 14µM*
SMILES | S2 tox | ATXN2 expr inh | HttQ103 aggreg | HTT cytoprotect | TGFb inhibitor | HepG2 viability
COc1ccc(NC(=O)c2cc3c(-c4ccccc4F)nn(C)c3s2)c(OC)c1 | i | -20% | x | x | 2% | -4%
C=C1NN(Cc2ccc(OC)cc2)C(=O)N1c1ccccc1 | x | x | x | x | 0% | -2%
O=C(NCCCNc1ccc(C(F)(F)F)cc1[N+](=O)[O-])c1cc(F)c(F)cc1Cl | u | -18% | u | -50% | -39% | -16%
C=CCOc1ccccc1CNc1ccc2c(c1)OCCO2 | i | u | 14µM* | -168% | u | -3%
COc1cc(=O)n2c(c1C(=O)NC(C)c1ccco1)CCN(C(=O)c1cc(C)cc(C)c1)CC2 (stereo unspecified) | i | x | x | x | x | x
COC(=O)c1c(N)n(CCCN2CCOCC2)c2nc3ccccc3nc12 | i | -9% | 6% | -13% | 0% | -2%
O=C(N/N=C/c1cccc([N+](=O)[O-])c1O)c1cccs1 | u | u | 16µM* | 4%[10 µM] | u | -67%
COc1cc(=O)n2c(c1C(=O)N(C)Cc1nonc1C)CCN(Cc1cc(F)ccc1F)CC2 | i | x | x | x | x | x
CC1(C)N=C(N)N=C(N)N1c1ccc(OCC(=O)N2CCOCC2)c(Cl)c1 | i | x | x | x | -5% | 0.1µM*
O=c1[nH]c(=O)n([C@H]2CCCO2)cc1F | i | 7% | x | x | x | x
Cc1ccc(NC(=O)CCC(=O)N/N=C/c2ccc(O)cc2O)cc1 | i | -16% | x | x | 0% | -18%
O=C(/C=C/c1ccccc1)CC(O)(c1ccccc1)C(F)(F)F (stereo unspecified) | u | u | 11% | -38% | 11µM* | -79%
COC(=O)c1ccccc1NC(=O)COC(=O)c1ccccc1N=Nc1ccc(N(C)C)cc1 | i | 35% | 6.3µM* | -43%[10 µM] | -1% | 0%
COc1ccc(CC(=O)Nc2ccc(-c3nnc(-c4ccccc4)o3)cc2)cc1OC | i | 15% | 2% | 18%[10 µM] | 1% | 0%
CCOc1ccc(/C=N/NC(=O)C(=O)N2CCCCCC2)c2ccccc12 | u | u | x | x | 7.9µM* | -56%
CCC1CN(CCC(=O)NC2CCOC(C)(C)C2)Cc2cc(OC)ccc2O1 (stereo unspecified) | i | x | x | x | x | x
C[N+]1(CC(=O)c2ccc(Cl)c(Cl)c2)CCOCC1 | x | x | x | x | -17% | -26%
CCn1c(-c2ccccc2F)nc2cc(NC(C)=O)cc(C(=O)NCC3CCOCC3)c21 | i | x | x | x | x | x
CC1=CC(=O)C2=C(C)C[C@H](OC(=O)Cc3ccccc3)C3[C@H](OC(=O)[C@H]3C)C12 (stereo partly specified) | x | x | x | -21% | x | x
C[C@@]12C=Cc3occc3C1CC[C@@]13C[C@@H](CCC12)[C@@](O)(CO)C3 (stereo partly specified) | x | x | x | -70% | x | x
NC[C@H]1O[C@H](O[C@H]2[C@H](O[C@@H]3O[C@H](CO)[C@@H](O)[C@H]3O)C(O)[C@H](N)C[C@@H]2N)[C@H](N)[C@@H](O)[C@@H]1O (stereo partly specified) | i[11.3 µM] | -1%[11.3 µM] | x | x | x | x
CC(C)C[C@H]1CNC(=S)N1C[C@H]1CCCN1C[C@H](Cc1ccc(O)cc1)N1C[C@H](Cc2ccccc2)N(CC2CCCCC2)C1=S | u | u | x | x | u | -34%
C=C(NNC(C)=O)c1ccc(O)cc1 | x | x | x | x | 5% | -5%
CCCCC(C)(C)[C@H](O)C=C[C@H]1[C@H](O)CC(=O)[C@H]1CC=CCCCC(=O)O | x | 7% | x | x | x | x
